# Hits are enriched below; roughly 19% of the tested compounds scored in any of these assays.
# HT1080 IDH1KD tx: qHTS for induction of synthetic lethality in tumor cells producing 2HG: qHTS for the HT-1080-IDH1KD cell line; HT-1080 IDH1 knockdown viability, ATP luminescence, 48 h; Potency, µM (doses to about 46.1 µM), inactives show at the top dose activity, negative = toxicity, usual class: cytotoxic; 360,000 compounds, 2% hits; AID 686971, 2013;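 also: 0% = DMSO wells and -100% = cell-free medium wells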
#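 Using the IDH1-knockdown HT-1080 line run in the same batch and compound series as the NT line, viability after 48 h at 37 °C was determined by CellTiter-Glo luminescence and expressed as % activity.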
# DT40 TDP1 CPT: qHTS for Inhibitors of human tyrosyl-DNA phosphodiesterase 1 (TDP1): qHTS in cells in presence of CPT. chicken DT40 Tdp1-/-;hTDP1 cells + 20 nM CPT, ATP luminescence, 48 h. Potency, µM (titrated, usually from 46.2 µM), without a hit: top-dose activity change, negative = growth inhibition, actives largely listed as inhibitors. 420,000 compounds, 12% hits. AID 686979, 2013; also: nearly all actives have a fitted effect of over 55% in size
#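 Chicken DT40 Tdp1-/- cells stably complemented with human TDP1 were seeded at 400 cells/well in medium containing 20 nM camptothecin, exposed to pin-transferred compounds, and grown at 37 °C for at least 48 hr. Viability was read as ATP luminescence.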
# DT40 TDP1 no CPT: qHTS for Inhibitors of human tyrosyl-DNA phosphodiesterase 1 (TDP1): qHTS in cells in absence of CPT; Potency, µM (series often up to 46.2 µM), without a hit: at the highest dose activity change, negative = growth inhibition, hits mostly inhibitors; 420,000 compounds, 15% hits; DT40 Tdp1-/- hTDP1 cells, no CPT, ATP luminescence, 48 h; also: nearly all actives have a fitted effect of over 55% in size
#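 Chicken DT40 Tdp1-/- cells stably complemented with human TDP1 were seeded at 400 cells/well with DMSO in place of 20 nM camptothecin. After compound pinning, cells grew at least 48 hr at 37 °C; viability read by CellTiter-Glo luminescence.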
# KB-V1 cytotox: qHTS assay for MDR1-selective chemotherapeutics: Primary screen using the drug-selected MDR subline cells KB-V1; AID 1347076, 2019; Potency, µM (series often up to 46.1 µM), usual class: cytotoxic; 400,000 compounds, 3.4% hits; KB-V1 MDR cells viability, CellTiter-Glo, 72 h; also: nearly all actives have a fitted effect of over 60% in size
#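 KB-V1, DMEM (no phenol red) + 10% FBS; cpd pin-transferred, titration series; 72 h, 37 degrees C; CellTiter-Glo, luminescence. Data normalized, curve-fit.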
# HT1080NT lethal: qHTS for induction of synthetic lethality in tumor cells producing 2HG: qHTS for the HT-1080-NT fibrosarcoma cell line. HT-1080-NT fibrosarcoma viability, CellTiter-Glo ATP luminescence, 48 h. Potency, µM (highest dose often 46.1 µM), inactives show at the top dose activity, negative = less viability, most hits filed as cytotoxic. 360,000 compounds, 1.6% hits. AID 686970, 2013;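 also: NT is the 2HG producing partner of a matched IDH1 knockdown line; 0% = DMSO-treated cells and -100% = media-only wells without cells; nearly all actives have a fitted effect of over 55% in size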
#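 Read-out is CellTiter-Glo luminescence after 10 minutes at room temperature, following 48 hours' compound treatment of HT-1080-NT cells (750 cells/well, RPMI, 5% FBS, 37 degrees C).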
# KB-3-1 tox: qHTS assay for MDR1-selective chemotherapeutics: Primary screen using the parental adenocarcinoma cell KB-3-1. KB-3-1 viability, CellTiter-Glo ATP luminescence, 72 h. Potency, µM (highest dose often 46.1 µM), usual class: cytotoxic. 400,000 compounds, 1.4% hits. AID 1347075, 2019; also: nearly all actives have a fitted effect of over 60% in size
#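 Cells are dispensed, compounds pinned in, plates held at 37 °C for 72 h, then CellTiter-Glo is added and luminescence read after 10 minutes. Cell line: parental KB-3-1 in phenol-red-free DMEM, 10% FBS.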
# * hit, by the source's call; i = inactive; ? = inconclusive; · = no result shown. Calls follow the shape of the dose curve; as a rule, active = well fitted curve in the direction sought with a large enough effect; inconclusive = small, poorly fitted or top-dose-only effect, or another doubt; inactive = no such curve, though single readings can be large; an effect the other way counts as inactive or inconclusive. Unless noted, % is scaled to controls: 0 for no effect and ±100 for the full control effect; potency is read from the fitted curve at half-maximal effect.
SMILES,HT1080 IDH1KD tx,DT40 TDP1 CPT,DT40 TDP1 no CPT,KB-V1 cytotox,HT1080NT lethal,KB-3-1 tox
NC(=O)C1CCN(C(=O)COc2ccc(S(=O)(=O)NCc3ccccc3)cc2Cl)CC1,3%,?,8%,i,11%,i
CC(C)C[C@@H](C=O)NC(=O)[C@H](CC(C)C)NC(=O)[C@H](CC(C)C)NC(=O)OCc1ccccc1,·,-7%,-12%,·,·,·
c1ccc2c(c1)oc1c(Nc3ccc4c(c3)OCCO4)ncnc12,?,8.9µM*,?,?,?,i
O=C(Cc1cccs1)NCc1ccc(Cl)cc1Cl,0%,-1%,-13%,i,11%,i
Cc1[nH]c2ccccc2c1C(=O)C(C)OC(=O)C1CCC1 (centres undefined),17%,0%,-28%,i,7%,i
Fc1cccc(-c2cc3nc4c(c(N5CCC6(CC5)OCCO6)n3n2)CCCC4)c1,0%,21µM*,23µM*,i,-6%,i
CCN(CC)C1CC(=O)N(c2cccc(Cl)c2)C1=O (centres undefined),?,?,23µM*,?,18%,i
CC(=O)Nc1ccc(S(=O)(=O)NCc2ccc3c(c2)CCN3C(C)=O)cc1,·,-6%,-21%,·,·,·
Cc1cccc(NC(=O)Nc2ccccn2)c1C,8%,-23%,8%,i,9%,i
O=C(/C=C/c1ccc(OC(F)(F)F)cc1)Nc1cccc([S+](=O)([O-])Nc2ccccc2F)c1,·,·,·,i,·,i
CC(=O)c1cccc(NC(=O)COc2cc3oc(=O)c(CC(C)O)c(C)c3cc2Cl)c1 (centres undefined),6%,?,21µM*,i,6%,i
COc1ccc(NC(=S)N2CCN(C(=O)C3CCCO3)CC2)cc1 (centres undefined),0%,1%,-3%,i,0%,i
Cc1cc2c(n1-c1ccc(C(=O)NCc3cccc(Br)c3)cc1)CCC(C)C2 (centres undefined),·,?,15µM*,·,·,·
Cc1ccc(-c2nc3ccccc3[nH]2)cc1NC(=O)c1ccco1,5%,-25%,?,i,16%,i
CC(=O)Nc1nonc1-c1nnc(SCC(=O)Nc2ccc(C)c(Cl)c2)n1-c1ccccc1,·,?,16µM*,i,·,i
C(=NN1CCCCCC1)c1ccc2ccccc2n1,?,?,16µM*,i,6.5µM*,?
c1ncc(-c2ccoc2)c(NC2CC2)n1,·,-27%,-9%,·,·,·
COc1ccc2c(c1)c(C(=O)N/N=C/c1ccc(OC)c(OC)c1)c(C)n2C,13%,18µM*,12µM*,i,11%,i
COc1ccc(/C=C/c2c(-c3cccc(C)c3)oc3ccc(N4CCOCC4)cc23)cc1,0%,?,-28%,i,-3%,i
O=C(Nc1cccc(/C=C/c2ccccn2)c1)c1ccc(-n2cncn2)c([N+](=O)[O-])c1,-26%,16µM*,6.5µM*,?,-14%,?
CNCCC1Sc2ccccc2Oc2ccccc21 (centres undefined),-13%,?,?,i,0%,i
COc1cccc(NC(=S)NN=C2CCCCCC2)c1,-27%,3.7µM*,5.2µM*,i,-14%,i
Cc1cc(C)[n+]2[nH]c(N)c(N=Nc3ccccc3)c2n1,-14%,?,16µM*,i,-12%,i
Cc1ccc(-c2cc3ncc4c(n3n2)-c2cc(Cl)ccc2OC4)cc1,·,0%,-10%,i,·,i
CCCCC(CC)COC(=O)C(C#N)=C(c1ccccc1)c1ccccc1 (centres undefined),?,?,18µM*,?,-22%,i
SMILES,HT1080 IDH1KD tx,DT40 TDP1 CPT,DT40 TDP1 no CPT,KB-V1 cytotox,HT1080NT lethal,KB-3-1 tox
CCCN(CCC)C(=O)CC(c1ccccc1)c1ccc(C)cc1O (centres undefined),?,?,-22%,7.3µM*,-3%,i
CC(N)c1csc(Nc2nncc3ccccc23)n1 (centres undefined),18µM*,?,?,i,?,i
COc1ccc(OC)c(CNC(=O)C2CCN(S(=O)(=O)c3ccc4[nH]c(=O)oc4c3)CC2)c1,·,0%,-23%,i,·,i
COc1ccc(-c2c(-c3cc(OC)cc(OC)c3)n(C)c3ccc(-c4ccc(SC)cc4)cc23)cc1,10%,-6%,7%,?,4%,i
O=C(CSc1nc2c([nH]c3ccccc32)c(=O)n1-c1ccc(Cl)cc1)N1CCOCC1,·,5%,1%,i,·,i
CC(c1nccs1)N(C)C(=O)CCc1nnc(-c2ccc(-c3ccccc3)cc2)o1 (centres undefined),-1%,15µM*,-85%,i,-24%,i
CC(=O)Nc1cccc(NC(=O)CSc2ncc(C(=O)Nc3ccccc3)c(=O)n2C)c1,?,5.8µM*,8.2µM*,i,?,i
CC(=O)Nc1cc(-c2cccc(C(=O)N(C)C)c2)cn2c(-c3ccc(F)c(Cl)c3)cnc12,-19%,?,?,?,-27%,i
CCN(CC)C(=O)c1sc2c(c1C)c(=O)n(Cc1ccccc1)c(=O)n2Cc1c(C)cc(C)cc1C,·,?,21µM*,i,·,i
COc1cc(/C=C2\COC/C(=C\c3cc(OC)c(OC)c(OC)c3)C2=O)cc(OC)c1OC,0.52µM*,1.2µM*,0.58µM*,?,?,?
CC(CN1CCN(CC(C)C(=O)c2ccccc2)CC1)C(=O)c1ccccc1 (centres undefined),2%,?,-18%,i,-5%,i
